Assay results taken from ChEMBL document CHEMBL1961873, “Compounds: GSK PKIS; Assays: Nanosyn kinase panel” (2012).

Assays:
[1] = test system: Epidermal growth factor receptor (Homo sapiens), P00533 [T790M]; conditions: at 1 µM
[2] = test system: Epidermal growth factor receptor (Homo sapiens), P00533 [L858R,T790M]; conditions: at 0.1 µM
[3] = test system: Epidermal growth factor receptor (Homo sapiens), P00533 [L858R,T790M]; conditions: at 1 µM
[4] = biological target: Ephrin type-A receptor 2 (Homo sapiens) (UniProt P29317); conditions: at 0.1 µM
Chain of Ephrin type-A receptor 2 (Homo sapiens) (P29317 whole entry): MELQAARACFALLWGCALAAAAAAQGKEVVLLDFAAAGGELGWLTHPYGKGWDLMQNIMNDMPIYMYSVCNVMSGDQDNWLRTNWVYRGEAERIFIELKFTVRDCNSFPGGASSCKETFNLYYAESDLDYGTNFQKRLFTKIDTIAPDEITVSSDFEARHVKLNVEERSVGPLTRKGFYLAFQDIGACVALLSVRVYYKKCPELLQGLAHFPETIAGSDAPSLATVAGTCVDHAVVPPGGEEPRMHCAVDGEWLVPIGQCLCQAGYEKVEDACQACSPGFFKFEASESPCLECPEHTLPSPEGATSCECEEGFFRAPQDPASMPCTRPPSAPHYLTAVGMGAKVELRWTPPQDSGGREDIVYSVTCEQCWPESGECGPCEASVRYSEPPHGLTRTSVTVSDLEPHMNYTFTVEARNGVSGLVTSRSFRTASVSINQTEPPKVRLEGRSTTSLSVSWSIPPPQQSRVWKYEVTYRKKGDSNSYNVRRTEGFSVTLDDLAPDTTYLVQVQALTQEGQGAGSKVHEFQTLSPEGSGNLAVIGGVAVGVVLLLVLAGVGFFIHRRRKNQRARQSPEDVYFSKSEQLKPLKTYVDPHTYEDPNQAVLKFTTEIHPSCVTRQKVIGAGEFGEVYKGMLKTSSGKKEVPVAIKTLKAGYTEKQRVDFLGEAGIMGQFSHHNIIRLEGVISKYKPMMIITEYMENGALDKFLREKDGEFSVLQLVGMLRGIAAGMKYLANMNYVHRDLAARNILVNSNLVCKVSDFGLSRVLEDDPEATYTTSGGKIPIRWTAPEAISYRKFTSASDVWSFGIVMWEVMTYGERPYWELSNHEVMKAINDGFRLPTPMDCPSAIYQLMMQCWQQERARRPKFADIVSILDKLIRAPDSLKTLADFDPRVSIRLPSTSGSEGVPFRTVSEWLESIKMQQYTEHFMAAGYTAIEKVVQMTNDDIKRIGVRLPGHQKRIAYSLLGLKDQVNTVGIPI

[5] = biological target: Ephrin type-A receptor 2 (Homo sapiens) (UniProt P29317); conditions: at 1 µM
[6] = biological target: T1, Ephrin type-A receptor 3 (Homo sapiens) (UniProt P29320); conditions: at 0.1 µM
T1 sequence (whole entry): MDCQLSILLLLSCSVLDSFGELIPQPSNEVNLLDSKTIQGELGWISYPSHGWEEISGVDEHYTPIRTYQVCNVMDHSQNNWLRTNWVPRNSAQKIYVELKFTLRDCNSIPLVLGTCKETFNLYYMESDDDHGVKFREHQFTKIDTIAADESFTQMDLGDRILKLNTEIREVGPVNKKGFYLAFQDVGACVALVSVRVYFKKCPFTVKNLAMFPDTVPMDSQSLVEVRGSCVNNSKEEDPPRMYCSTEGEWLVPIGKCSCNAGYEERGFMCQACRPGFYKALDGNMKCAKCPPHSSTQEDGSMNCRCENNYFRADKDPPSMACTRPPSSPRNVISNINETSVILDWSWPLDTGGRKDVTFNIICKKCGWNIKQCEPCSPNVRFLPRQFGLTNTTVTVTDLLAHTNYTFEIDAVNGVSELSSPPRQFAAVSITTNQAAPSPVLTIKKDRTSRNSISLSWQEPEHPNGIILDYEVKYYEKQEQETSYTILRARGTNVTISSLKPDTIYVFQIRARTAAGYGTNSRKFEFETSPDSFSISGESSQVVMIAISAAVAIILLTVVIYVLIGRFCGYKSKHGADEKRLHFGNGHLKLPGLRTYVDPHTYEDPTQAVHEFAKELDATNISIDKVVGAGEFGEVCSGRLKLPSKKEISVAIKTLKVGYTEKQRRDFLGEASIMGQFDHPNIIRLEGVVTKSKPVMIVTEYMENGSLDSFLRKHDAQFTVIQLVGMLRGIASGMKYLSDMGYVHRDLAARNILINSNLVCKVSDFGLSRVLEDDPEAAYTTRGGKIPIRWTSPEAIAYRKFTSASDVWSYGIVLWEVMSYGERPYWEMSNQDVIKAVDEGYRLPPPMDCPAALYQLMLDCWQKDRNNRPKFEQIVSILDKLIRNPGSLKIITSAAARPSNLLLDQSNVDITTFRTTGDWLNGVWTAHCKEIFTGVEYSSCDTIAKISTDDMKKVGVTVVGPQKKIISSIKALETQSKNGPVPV

[7] = biological target: T1, Ephrin type-A receptor 3 (Homo sapiens); conditions: at 1 µM
[8] = biological target: Ephrin type-A receptor 4 (Homo sapiens) (UniProt P54764); conditions: at 0.1 µM
Chain of Ephrin type-A receptor 4 (Homo sapiens) (P54764 whole entry): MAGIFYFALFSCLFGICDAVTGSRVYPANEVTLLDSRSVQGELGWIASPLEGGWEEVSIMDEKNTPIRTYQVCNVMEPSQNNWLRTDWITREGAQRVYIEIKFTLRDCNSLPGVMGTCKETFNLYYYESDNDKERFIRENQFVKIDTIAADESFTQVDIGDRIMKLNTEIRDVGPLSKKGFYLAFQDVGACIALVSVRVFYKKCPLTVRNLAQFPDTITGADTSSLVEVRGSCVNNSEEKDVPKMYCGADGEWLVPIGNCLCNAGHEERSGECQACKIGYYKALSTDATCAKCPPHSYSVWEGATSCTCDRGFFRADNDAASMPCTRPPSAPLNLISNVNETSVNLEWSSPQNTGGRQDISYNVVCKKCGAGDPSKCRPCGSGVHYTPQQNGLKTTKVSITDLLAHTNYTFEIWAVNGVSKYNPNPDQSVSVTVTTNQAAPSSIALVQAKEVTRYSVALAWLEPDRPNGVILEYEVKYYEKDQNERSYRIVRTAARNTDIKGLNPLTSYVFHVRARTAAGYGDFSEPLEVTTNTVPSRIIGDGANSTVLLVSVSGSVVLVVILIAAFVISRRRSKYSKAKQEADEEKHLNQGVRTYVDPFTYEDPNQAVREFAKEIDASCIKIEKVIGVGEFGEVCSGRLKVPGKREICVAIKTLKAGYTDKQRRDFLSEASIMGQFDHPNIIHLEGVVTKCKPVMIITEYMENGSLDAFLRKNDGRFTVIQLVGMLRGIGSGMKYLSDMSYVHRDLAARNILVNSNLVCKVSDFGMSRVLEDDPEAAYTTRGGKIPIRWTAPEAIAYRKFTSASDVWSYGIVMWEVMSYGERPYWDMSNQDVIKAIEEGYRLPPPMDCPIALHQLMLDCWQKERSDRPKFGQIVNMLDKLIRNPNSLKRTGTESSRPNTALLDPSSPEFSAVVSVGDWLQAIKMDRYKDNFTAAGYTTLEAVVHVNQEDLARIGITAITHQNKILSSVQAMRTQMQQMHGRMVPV

[9] = biological target: Ephrin type-A receptor 4 (Homo sapiens) (UniProt P54764); conditions: at 1 µM
[10] = biological target: T2, Ephrin type-B receptor 2 (Homo sapiens) (UniProt P29323); conditions: at 0.1 µM
T2 sequence (whole entry): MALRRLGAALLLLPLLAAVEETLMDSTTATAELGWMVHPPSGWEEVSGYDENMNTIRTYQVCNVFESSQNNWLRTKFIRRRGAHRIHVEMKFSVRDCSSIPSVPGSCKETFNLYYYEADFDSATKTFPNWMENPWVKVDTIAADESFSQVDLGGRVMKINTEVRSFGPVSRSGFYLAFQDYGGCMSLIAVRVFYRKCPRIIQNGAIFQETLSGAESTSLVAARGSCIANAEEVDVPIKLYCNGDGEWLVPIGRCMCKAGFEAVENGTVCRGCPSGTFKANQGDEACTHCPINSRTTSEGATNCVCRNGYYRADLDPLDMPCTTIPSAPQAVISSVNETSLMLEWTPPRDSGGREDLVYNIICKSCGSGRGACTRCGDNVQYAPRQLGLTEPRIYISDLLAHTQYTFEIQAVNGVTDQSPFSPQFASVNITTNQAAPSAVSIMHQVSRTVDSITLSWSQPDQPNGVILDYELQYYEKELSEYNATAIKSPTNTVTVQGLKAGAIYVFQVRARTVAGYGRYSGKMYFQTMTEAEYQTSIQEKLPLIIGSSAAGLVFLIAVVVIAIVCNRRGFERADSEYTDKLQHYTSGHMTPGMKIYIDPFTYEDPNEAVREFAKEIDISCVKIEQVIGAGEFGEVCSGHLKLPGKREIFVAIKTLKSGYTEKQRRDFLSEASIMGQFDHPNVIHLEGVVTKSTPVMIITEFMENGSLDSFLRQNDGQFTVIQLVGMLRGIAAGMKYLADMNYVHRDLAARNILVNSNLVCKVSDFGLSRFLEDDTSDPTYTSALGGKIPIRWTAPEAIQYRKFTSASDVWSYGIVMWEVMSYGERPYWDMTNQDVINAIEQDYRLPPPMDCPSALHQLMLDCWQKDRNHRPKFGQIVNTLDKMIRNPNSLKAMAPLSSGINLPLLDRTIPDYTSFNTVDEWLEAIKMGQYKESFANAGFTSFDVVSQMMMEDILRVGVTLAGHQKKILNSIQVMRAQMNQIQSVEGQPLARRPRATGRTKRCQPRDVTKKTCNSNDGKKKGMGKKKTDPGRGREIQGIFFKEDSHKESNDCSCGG

[11] = biological target: T2, Ephrin type-B receptor 2 (Homo sapiens); conditions: at 1 µM
[12] = biological target: T3, Ephrin type-B receptor 3 (Homo sapiens) (UniProt P54753); conditions: at 0.1 µM
T3 sequence (whole entry): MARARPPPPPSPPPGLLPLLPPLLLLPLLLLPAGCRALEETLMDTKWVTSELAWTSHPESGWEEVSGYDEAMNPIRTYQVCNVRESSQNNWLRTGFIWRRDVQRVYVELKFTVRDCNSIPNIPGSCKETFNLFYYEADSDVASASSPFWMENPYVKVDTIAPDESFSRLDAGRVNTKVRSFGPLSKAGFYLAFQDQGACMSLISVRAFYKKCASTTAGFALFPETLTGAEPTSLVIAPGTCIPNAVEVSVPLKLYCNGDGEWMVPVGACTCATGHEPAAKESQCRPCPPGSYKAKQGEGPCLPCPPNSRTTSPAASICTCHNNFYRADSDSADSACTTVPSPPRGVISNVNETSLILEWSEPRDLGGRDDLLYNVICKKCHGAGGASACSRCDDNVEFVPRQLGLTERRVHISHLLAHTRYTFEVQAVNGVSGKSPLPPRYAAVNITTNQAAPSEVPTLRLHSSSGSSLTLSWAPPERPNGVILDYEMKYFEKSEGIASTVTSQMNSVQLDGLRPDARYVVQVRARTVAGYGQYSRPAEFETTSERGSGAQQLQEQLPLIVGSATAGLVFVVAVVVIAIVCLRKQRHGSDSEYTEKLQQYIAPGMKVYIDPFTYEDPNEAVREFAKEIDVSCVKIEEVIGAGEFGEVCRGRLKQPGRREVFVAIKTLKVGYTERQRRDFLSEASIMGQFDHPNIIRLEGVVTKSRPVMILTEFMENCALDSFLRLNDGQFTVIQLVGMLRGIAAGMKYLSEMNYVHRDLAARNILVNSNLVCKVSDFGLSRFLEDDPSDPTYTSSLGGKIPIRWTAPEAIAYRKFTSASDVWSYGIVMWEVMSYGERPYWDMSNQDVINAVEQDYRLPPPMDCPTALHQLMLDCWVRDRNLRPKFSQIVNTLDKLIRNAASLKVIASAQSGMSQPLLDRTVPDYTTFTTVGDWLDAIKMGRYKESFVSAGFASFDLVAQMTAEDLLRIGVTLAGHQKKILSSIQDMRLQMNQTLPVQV

[13] = biological target: T3, Ephrin type-B receptor 3 (Homo sapiens); conditions: at 1 µM
[14] = biological target: T4, Ephrin type-B receptor 4 (Homo sapiens) (UniProt P54760); conditions: at 0.1 µM
T4 sequence (whole entry): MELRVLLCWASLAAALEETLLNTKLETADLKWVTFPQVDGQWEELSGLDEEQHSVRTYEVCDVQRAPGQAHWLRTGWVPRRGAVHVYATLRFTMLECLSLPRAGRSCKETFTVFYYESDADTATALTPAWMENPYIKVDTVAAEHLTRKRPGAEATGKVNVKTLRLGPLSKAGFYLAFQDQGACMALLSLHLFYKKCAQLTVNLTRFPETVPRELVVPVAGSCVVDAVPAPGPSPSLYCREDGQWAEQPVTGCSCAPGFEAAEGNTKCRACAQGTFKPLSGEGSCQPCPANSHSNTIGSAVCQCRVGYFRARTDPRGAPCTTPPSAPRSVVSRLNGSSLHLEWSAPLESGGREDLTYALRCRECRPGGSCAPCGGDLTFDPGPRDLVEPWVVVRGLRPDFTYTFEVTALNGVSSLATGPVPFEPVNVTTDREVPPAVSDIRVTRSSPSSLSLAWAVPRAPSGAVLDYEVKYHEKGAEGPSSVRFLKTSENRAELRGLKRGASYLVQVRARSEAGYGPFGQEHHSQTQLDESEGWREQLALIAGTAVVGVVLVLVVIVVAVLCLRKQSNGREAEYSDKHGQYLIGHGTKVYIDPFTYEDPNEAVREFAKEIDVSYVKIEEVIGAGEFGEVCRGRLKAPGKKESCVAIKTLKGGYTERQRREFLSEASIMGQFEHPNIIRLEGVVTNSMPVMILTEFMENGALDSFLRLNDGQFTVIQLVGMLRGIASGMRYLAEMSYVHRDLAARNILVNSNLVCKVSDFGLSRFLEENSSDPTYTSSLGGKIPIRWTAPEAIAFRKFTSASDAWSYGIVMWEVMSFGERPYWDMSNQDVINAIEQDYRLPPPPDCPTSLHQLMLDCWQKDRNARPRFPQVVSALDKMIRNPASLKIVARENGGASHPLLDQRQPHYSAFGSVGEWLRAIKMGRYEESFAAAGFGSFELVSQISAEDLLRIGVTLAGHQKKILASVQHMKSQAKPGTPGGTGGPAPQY

[15] = biological target: T4, Ephrin type-B receptor 4 (Homo sapiens); conditions: at 1 µM
[16] = biological target: Receptor tyrosine-protein kinase erbB-2 (Homo sapiens) (UniProt P04626); conditions: at 0.1 µM
[17] = biological target: Receptor tyrosine-protein kinase erbB-2 (Homo sapiens) (UniProt P04626); conditions: at 1 µM
[18] = biological target: Receptor tyrosine-protein kinase erbB-4 (Homo sapiens) (UniProt Q15303); conditions: at 0.1 µM
[19] = biological target: Receptor tyrosine-protein kinase erbB-4 (Homo sapiens) (UniProt Q15303); conditions: at 1 µM
[20] = biological target: Tyrosine-protein kinase Fer (Homo sapiens) (UniProt P16591); conditions: at 0.1 µM;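 note: reported figures are averaged percent inhibition of FER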

Chain of Epidermal growth factor receptor (Homo sapiens), P00533 [L858R,T790M] (P00533 whole entry T790M/L858R, looked up): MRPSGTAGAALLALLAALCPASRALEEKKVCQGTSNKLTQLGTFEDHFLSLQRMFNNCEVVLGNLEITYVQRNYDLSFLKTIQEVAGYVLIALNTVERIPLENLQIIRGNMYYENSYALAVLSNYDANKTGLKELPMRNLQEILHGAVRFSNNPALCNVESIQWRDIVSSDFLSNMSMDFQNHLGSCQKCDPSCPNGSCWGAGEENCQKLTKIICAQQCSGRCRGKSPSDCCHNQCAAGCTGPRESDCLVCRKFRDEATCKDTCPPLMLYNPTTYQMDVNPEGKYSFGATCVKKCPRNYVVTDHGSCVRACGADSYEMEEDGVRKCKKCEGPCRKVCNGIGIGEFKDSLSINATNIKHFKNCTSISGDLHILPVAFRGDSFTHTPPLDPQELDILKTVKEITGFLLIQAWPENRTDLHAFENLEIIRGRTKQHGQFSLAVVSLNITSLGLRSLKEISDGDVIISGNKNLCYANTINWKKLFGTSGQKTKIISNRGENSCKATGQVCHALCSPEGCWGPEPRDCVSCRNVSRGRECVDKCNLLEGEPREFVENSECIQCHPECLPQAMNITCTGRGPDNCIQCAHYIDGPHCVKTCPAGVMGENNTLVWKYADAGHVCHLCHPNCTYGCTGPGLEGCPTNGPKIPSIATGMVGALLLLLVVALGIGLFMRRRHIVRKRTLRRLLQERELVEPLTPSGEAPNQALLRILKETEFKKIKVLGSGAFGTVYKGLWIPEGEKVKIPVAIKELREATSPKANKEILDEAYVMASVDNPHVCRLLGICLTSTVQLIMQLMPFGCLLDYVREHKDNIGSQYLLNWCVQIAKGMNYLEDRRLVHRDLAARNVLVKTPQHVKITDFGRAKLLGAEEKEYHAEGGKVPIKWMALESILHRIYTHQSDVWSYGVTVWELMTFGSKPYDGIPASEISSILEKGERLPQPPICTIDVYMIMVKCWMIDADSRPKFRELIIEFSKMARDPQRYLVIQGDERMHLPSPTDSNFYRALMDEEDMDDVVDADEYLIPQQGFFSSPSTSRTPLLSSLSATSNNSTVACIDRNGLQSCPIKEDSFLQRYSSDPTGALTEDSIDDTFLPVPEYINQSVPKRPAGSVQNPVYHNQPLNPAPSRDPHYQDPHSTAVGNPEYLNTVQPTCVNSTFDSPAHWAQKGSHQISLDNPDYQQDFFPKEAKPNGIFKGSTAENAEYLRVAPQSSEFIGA
Chain of Epidermal growth factor receptor (Homo sapiens), P00533 [T790M] (P00533 whole entry T790M): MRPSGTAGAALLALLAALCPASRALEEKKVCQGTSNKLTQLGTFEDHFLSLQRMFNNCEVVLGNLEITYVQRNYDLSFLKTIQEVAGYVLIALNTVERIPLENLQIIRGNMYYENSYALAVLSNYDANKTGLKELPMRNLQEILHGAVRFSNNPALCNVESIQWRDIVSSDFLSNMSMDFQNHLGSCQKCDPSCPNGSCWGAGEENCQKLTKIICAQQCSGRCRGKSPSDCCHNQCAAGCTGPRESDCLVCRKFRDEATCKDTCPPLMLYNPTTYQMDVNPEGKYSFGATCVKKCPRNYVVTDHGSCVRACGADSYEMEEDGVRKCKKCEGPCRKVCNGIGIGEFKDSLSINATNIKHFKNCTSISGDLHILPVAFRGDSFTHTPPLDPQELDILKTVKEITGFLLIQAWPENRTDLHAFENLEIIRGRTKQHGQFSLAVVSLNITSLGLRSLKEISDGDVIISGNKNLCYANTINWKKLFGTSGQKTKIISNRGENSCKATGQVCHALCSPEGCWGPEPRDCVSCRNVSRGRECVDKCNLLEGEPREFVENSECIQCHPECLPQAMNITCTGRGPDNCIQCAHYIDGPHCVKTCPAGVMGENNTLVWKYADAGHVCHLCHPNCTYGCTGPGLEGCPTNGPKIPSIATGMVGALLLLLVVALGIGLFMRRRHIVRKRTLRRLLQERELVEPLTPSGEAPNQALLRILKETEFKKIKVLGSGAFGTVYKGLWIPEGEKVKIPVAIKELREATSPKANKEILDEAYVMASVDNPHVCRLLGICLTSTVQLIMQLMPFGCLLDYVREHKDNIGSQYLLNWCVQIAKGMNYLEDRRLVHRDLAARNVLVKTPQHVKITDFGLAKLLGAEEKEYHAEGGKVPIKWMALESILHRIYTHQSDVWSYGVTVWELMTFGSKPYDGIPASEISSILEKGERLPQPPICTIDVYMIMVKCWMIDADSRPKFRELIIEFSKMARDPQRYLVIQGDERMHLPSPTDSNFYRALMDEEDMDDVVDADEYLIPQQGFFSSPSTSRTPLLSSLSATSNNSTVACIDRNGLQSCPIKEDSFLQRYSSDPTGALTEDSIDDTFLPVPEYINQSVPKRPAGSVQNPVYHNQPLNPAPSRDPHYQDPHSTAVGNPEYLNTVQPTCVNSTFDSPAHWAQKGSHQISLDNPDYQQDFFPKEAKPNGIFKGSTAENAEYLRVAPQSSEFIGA

Row | Structure (SMILES) | inhibition [1] [%] | inhibition [2] [%] | inhibition [3] [%] | inhibition [4] [%] | inhibition [5] [%] | inhibition [6] [%] | inhibition [7] [%] | inhibition [8] [%] | inhibition [9] [%] | inhibition [10] [%] | inhibition [11] [%] | inhibition [12] [%] | inhibition [13] [%] | inhibition [14] [%] | inhibition [15] [%] | inhibition [16] [%] | inhibition [17] [%] | inhibition [18] [%] | inhibition [19] [%] | inhibition [20] [%]
1 | CCS(=O)(=O)c1ccc(OC)c(Nc2ncc(-c3cccc(F)c3)o2)c1 | 3.03 | 5.67 | 2.98 | 2.15 | 9.85 | 8.12 | 17 | 11.3 | 33.5 | 18.5 | 45.9 | 3.05 | 6.76 | 5.59 | 31.7 | 38.7 | 5.62 | 9.46 | 17.8 | 2.32
2 | Cn1c(-c2nonc2N)nc2cnccc21 | 0.67 | -1.07 | -0.94 | 1.97 | 1.07 | 6.89 | 4.47 | 7.88 | 4.19 | 4.59 | 3.92 | 3.54 | 4.62 | 2.84 | 2 | 4.78 | 3.42 | 14.9 | 17.3 | 3.92
3 | Cc1c2ccc(N(C)c3ccnc(Nc4cccc(S(N)(=O)=O)c4)n3)cc2nn1C | 3.28 | 2.62 | 13.1 | -1.48 | 2.19 | 0.79 | 2.97 | 8.51 | 14.2 | 5.88 | 23.3 | 3.38 | 0.55 | 0.19 | 10.3 | 1.55 | -3.44 | 5.59 | 12.1 | 25.1
